ALR H2O2 inh = blocks human ALR sulfhydryl oxidase activity | P55789 | purified ALR, DTT oxidation, H2O2 HRP-luminol luminescence | inhibition, % (no concentration beside the values) | 290,000 compounds, 3.8% hits;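 active means mean replicate inhibition above about 79%, with every replicate also reaching it, limit read from the data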
Target sequence (P55789 whole entry, looked up): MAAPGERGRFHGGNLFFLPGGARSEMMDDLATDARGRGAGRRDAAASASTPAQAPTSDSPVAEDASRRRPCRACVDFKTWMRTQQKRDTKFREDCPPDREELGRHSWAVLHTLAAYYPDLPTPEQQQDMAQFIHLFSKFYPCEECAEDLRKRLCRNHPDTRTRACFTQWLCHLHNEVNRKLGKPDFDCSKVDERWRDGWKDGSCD
Granule exo inh = lytic granule exocytosis inhibition. TALL-104 LAMP-1 surface exposure, flow cytometry; cells stimulated with thapsigargin and PMA. inhibition, % at 10 µM. 360,000 compounds, 0.66% hits. AID 651702;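 active means inhibition above about 55%, limit read from the data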
MIN6 prolif-1 = induces beta-cell replication in MIN6 cells. MIN6 cells proliferation, ATPlite luminescence, 48 h; cells starved in 0.2% serum; 100% = growth in 10% serum. proliferation, % at 10 µM. 330,000 compounds, 0.29% hits;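 active means compounds whose signal lies at least 3.5 SD above the mean of all wells on their plate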;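 further: 0% = DMSO-treated cells in low-serum medium and 100% = 10% serum control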
GASC-1 inh = blocks human GASC-1 demethylase activity. inhibition, % at 2.35 µM. 330,000 compounds, 0.069% hits. GST-JMJD2C(1-420) H3K9me3 demethylation, DELFIA europium. Q9H3R0. AID 2099;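 active means more than half of a compound's replicate wells show inhibition beyond 50%, single wells judged on their own value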;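 further: signal counts dimethyl H3K9 product captured on neutravidin plate; 0% = median of DMSO wells and 100% = 0.3 times that DMSO median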
Target sequence (Q9H3R0 1-420 limits assumed): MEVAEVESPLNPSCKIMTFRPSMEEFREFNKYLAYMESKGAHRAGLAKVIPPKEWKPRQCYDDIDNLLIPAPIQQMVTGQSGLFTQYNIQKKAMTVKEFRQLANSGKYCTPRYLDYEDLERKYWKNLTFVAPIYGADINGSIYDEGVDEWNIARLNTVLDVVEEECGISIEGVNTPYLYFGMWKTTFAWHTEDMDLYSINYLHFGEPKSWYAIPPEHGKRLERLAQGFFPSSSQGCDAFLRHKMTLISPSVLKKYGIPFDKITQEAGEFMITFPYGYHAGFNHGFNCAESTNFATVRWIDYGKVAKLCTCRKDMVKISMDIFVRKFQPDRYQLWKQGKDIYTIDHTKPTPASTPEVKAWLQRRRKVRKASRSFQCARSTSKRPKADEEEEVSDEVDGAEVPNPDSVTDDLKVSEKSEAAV
M18AAP inhibitor = PfM18AAP enzyme inhibition; recombinant PfM18AAP, H-Glu-NHMec fluorogenic cleavage; AID 1822; inhibition, % at 7.35 µM; 290,000 compounds, 1.2% hits;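 active means inhibition above the campaign mean inhibition over all tested compounds plus 3 SD, cut at about 28% in these data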;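 further: 0% = plate median of test compound wells and 100% = 2 mM ZnCl2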
SMARCA2 activ = increases SMARCA2 function in MMTV reporter cells; 370,000 compounds, 1% hits; MG213 cells, MMTV-luciferase reporter, dexamethasone, overnight; AID 652017; activation, % at 9.1 µM; in the data active means activation above about 7.8%;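 further: 0% = vehicle wells and 100% = reference activator wells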
MIN6 prolif-2 = MIN6 beta-cell replication induction, confirmed | 920 tested, under 10 active | MIN6 beta-cell proliferation, ATPlite luminescence, 48 h; cells kept in 0.2% serum; scaled between 0.2% and 10% serum | shares compounds with MIN6 prolif-1 | proliferation increase, % at 50 µM;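 active means proliferation increase above 40% at any of the four tested concentrations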
An asterisk follows results filed as active; i = inactive; / = no result given. Sampled rows, rich in hits. Any-hit rate of the full collection: about 5.4%.

SMILES | ALR H2O2 inh | Granule exo inh | MIN6 prolif-1 | GASC-1 inh | M18AAP inhibitor | SMARCA2 activ | MIN6 prolif-2
CCOC(=O)c1[nH]c2ccc(OC)cc2c1NS(=O)(=O)c1ccc(Cl)s1 | 66.5 | 10.9 | 5.3* | -9.9 | 2.1 | -1.5 | -6.2
O=C(CC(C(=O)O)c1ccc(Cl)cc1)c1ccc(Br)cc1 (configuration not stated) | 4.8 | -13.2 | -0.5 | -15.6 | -5.2 | -2.3 | /
COc1ccc([N+](=O)[O-])cc1NC(=O)c1ccc(N2C(=O)CCC2=O)cc1 | -7.1 | -3.6 | 7.8* | 4.9 | 2.9 | 5.3 | -0.2
Cc1ccc(OC(C)C(=O)Nc2ccc3c(c2)n(C)c(=O)n3C)cc1C (configuration not stated) | -11.8 | 2.2 | 7.8* | 2.4 | 2.2 | 0.3 | 0.0
COc1ccc(CCNC(=O)CN2c3cccc4cccc(c34)S2(=O)=O)cc1 | / | -4.0 | 13.4* | / | / | -0.9 | 5.4
COc1ccc(OC)c(N2C(N)=NC(N)=NC23CCCC3)c1 | -0.9 | 3.0 | 5.7* | 1.2 | -4.8 | -0.5 | 0.5
O=C(c1ccc(S(=O)(=O)Cc2cc(F)ccc2F)c([N+](=O)[O-])c1)N1CCOCC1 | / | 1.4 | / | / | / | 0.1 | /
CCn1nc(NC(=O)c2cccs2)c2cc3ccccc3nc21 | / | -2.7 | 8.2* | -3.0 | -1.9 | 1.2 | -6.1
COC(=O)[C@]12C[C@H](CC(=O)NCCC(C)C)C(=O)N(CCc3ccc(OC)c(OC)c3)C1=C[C@H](C1CCCC1)O[C@@H]2C | / | / | / | / | / | -1.7 | /
COc1ccc(NC(=O)CN(C)C(=O)CSc2ccc(Br)cc2)cc1 | / | -1.2 | -4.5 | -7.4 | / | -4.0 | /
Cc1cccc(-c2n[nH]c(=S)n2Cc2ccccc2)c1 | 73.3 | 2.1 | 6.3* | -4.4 | 18.1 | -4.5 | -4.5
Cn1c(=O)n(C)c2cc(N3CCCCC3)c(NC(=O)c3cccc(Cl)c3)cc21 | 2.2 | 9.9 | -3.8 | -10.4 | 21.2 | -5.1 | /
OC(c1ccccc1)(c1ccccc1)C1CCN(CCCNc2ccc(C(F)(F)F)cc2)CC1 | / | / | / | / | / | -6.6 | /
COC(=O)[C@H](C(C)C)N(CCCc1cn(CC2CCCCC2)nn1)S(=O)(=O)c1ccc(F)cc1Br | / | / | / | / | / | -2.8 | /
COc1ccc(CC(=O)N2CCN(c3ccc(C4=NNC(=O)CC4C)cc3)CC2)cc1 (configuration not stated) | 87.8* | -0.5 | 4.6* | 7.8 | -4.4 | -0.2 | -1.2
O=C(CSc1ccccc1)NC1CCCCN(Cc2ccc(Cl)cc2)C1=O (configuration not stated) | / | / | / | / | / | -3.8 | /
CC(=O)CCc1ccc(OCCCOc2cccc3cccnc23)cc1 | -4.1 | -1.7 | 5.7* | -0.4 | -1.9 | -1.0 | -6.5
O=C(Nc1ccccc1)c1ccccc1NC(=O)[C@H]1CCCC[C@H]1C(=O)O | 5.4 | 0.3 | -5.2 | 10.1 | -7.7 | 2.3 | /
COc1ccccc1N(CC(=O)NCCSc1ccccn1)S(=O)(=O)c1ccccc1 | -12.3 | 22.8 | 18.8* | -1.2 | 2.1 | -0.8 | -2.0
c1ccc(NN=C(c2ccccc2)c2cccs2)cc1 | / | -2.1 | / | / | / | -2.5 | /
CC(C)(Oc1ccc(Cl)cc1)C(=O)Nc1c2c(nn1C(C)(C)C)CS(=O)(=O)C2 | 3.4 | 2.2 | 15.2* | 5.6 | / | -2.3 | 2.6
CCCCOC(=O)CSc1nc2c(c(=O)[nH]c(=O)n2C)n1C/C=C(\C)Cl | 31.5 | 5.2 | 5.4* | -4.4 | 5.7 | -4.0 | -3.9
CC(C)NC(=O)N[C@H]1C[C@@H]2O[C@H](CO)CC[C@@H]2O[C@@H]1CCc1ccc(-c2ccccc2F)cc1 | / | / | / | / | / | 0.4 | /
O=C(c1cnsn1)N1CCC(CO)(Cc2cccc(F)c2)CC1 | -5.7 | 2.7 | 8.2* | 12.4 | 5.9 | 1.9 | -0.8
Cc1ccc(C(NC(=O)C2CCN(CCOc3ccccc3)CC2)c2ccccn2)cc1 (configuration not stated) | / | -6.6 | / | / | / | -2.0 | /
SMILES | ALR H2O2 inh | Granule exo inh | MIN6 prolif-1 | GASC-1 inh | M18AAP inhibitor | SMARCA2 activ | MIN6 prolif-2
Cn1c(=O)oc2cc(S(=O)(=O)N3CCN(CCO)CC3)ccc21 | / | / | / | / | / | 3.0 | /
CCn1cc(CN(C)S(=O)(=O)c2cccc([N+](=O)[O-])c2)cn1 | -37.8 | -0.5 | 7.2* | -14.1 | 0.4 | 3.6 | -0.6
FC(F)(F)c1nc2nncn2c2c1CCCCC2 | -0.7 | -1.5 | 7.4* | 2.1 | 0.5 | 4.7 | -2.6
O=[N+]([O-])c1ccc2c(c1)nc1n2CCSC1 | / | 3.1 | -1.7 | 3.7 | 0.4 | -5.4 | /
CN(C)C(/C=C/Nc1cccc([N+](=O)[O-])c1)=C(C#N)C#N | -13.3 | -1.3 | 8.1* | 7.6 | -1.1 | 1.7 | 0.9
COc1ccc(NC(=O)NCCCN2CCCC2=O)cc1 | -11.9 | -5.6 | 4.1 | -2.6 | 1.3 | -1.2 | /
Cc1ccc(NC(=O)CSc2n[nH]c(-c3ccncc3)n2)c(C)c1 | 1.1 | -5.5 | 0.5 | -1.4 | -17.5 | -2.1 | /
COc1ccc(/C=N/n2cnc3c([nH]c4ccccc43)c2=O)cc1COc1ccccn1 | 8.9 | / | 8.3* | i | -4.2 | / | 3.0
Cc1c(Cc2ccccc2)c(=O)oc2cc(OC(=O)c3ccccc3)ccc12 | / | 1.8 | 0.0 | 13.3 | 6.0 | 1.4 | /
Cc1cc(F)ccc1-c1cc(C(=O)NCc2ccc(C(F)(F)F)cc2)[nH]n1 | / | -5.6 | / | / | / | -2.2 | /
CC(/C=N/NC(=O)CSc1nnc(SCc2ccc(C)cc2)s1)=C\c1ccco1 | / | / | / | / | / | -10.3 | /
O=C(CSCc1c(Cl)cccc1Cl)NCc1ccco1 | 5.3 | -1.2 | 9.2* | 1.6 | 2.3 | -1.7 | -3.2
CC(=O)c1cccc(NC(=O)/C(=C\c2cccnc2)NC(=O)c2ccccc2)c1 | -1.3 | -5.6 | -0.7 | 9.8 | -1.4 | -0.1 | /
COc1ccc(/C=C/C(=O)Nc2cc(S(=O)(=O)N3CCOCC3)ccc2N2CCCC2)cc1OC | -14.1 | -1.0 | 7.3* | 51.8 | -0.7 | 5.5 | 1.0
CC(C)C[C@H](NC(=O)N1CCn2c1nc1ccccc12)C(=O)N1CCCCC1 | -0.5 | 2.8 | 12.3* | 0.9 | -13.5 | -3.5 | -3.3
Cc1ccc(C(Nc2ccccc2)c2ccc3ccc(C)nc3c2O)c(C)c1 (configuration not stated) | / | / | / | / | / | -6.0 | /
COc1ccc(-c2cnnn2-c2ccc(N)cc2)cc1OC | -17.1 | 0.1 | 7.6* | 0.7 | -1.9 | 1.2 | 4.7
COc1ccccc1NC(=O)Nc1cnccn1 | 0.9 | 1.9 | -0.3 | -3.0 | -15.6 | 4.3 | /
C/C=C/C=C/C(=O)c1cc(C)c(OC(=O)CNC(=O)OC(C)(C)C)c(C)c1O | / | / | / | / | / | -3.2 | /
Cc1ccccc1NC(=O)CSc1nnc(C)c2ccccc12 | 96.3* | -3.4 | 5.8* | -5.3 | 4.0 | 5.6 | 3.5
COc1ccc(C2CC(c3cccc(OC)c3)n3nc(N)nc3N2)cc1 (configuration not stated) | -6.2 | -0.9 | 9.1* | 0.3 | -2.8 | -0.4 | 1.8

Assay outcomes as filed in PubChem.
